According to PubChem BioAssay AID1159580 (chemical genetic matrix, 2015):
Several values for one entry are separate records, joined by “and”; a condition that tells them apart may be missing. Equal values may be shown once. In all, about 5,500 compounds went through this assay and about 2,000 (36%) were called active. Inconclusive results (about 18%) are left out. Cut-off read from the data, not from the text of the source: active = normalized growth mostly below about 0.91 (no sharp cut-off); inconclusive = no clear call, values can overlap the other calls; inactive = mostly above about 0.92. The list shows a part of the results.

Assay: chemical genetic growth profiling, strain panel (AID 1159580);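 note: tested at 20 µM; growth read once vehicle control cultures reached saturation at 30 °C; 1 = growth at the plate median or of vehicle wells; lower values mean less growth of the strain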
Settings: S. cerevisiae deletion strains, growth OD

Measured: normalized growth

CC1(C)O[C@@H]2CC3C4C[C@H](F)C5=CC(=O)C=CC5(C)C4C(O)CC3(C)[C@]2(C(=O)CO)O1 (stereo partly drawn)
inactive: locus YAL013W, strain DEP1, active compounds read low 1.02 | locus YAL021C, strain ccr4, active compounds read low 1 | locus YAL026C, strain drs2, active compounds read low 0.993 | locus YAL030W, strain snc1, active compounds read low 0.992 | locus YBL061C, strain skt5, active compounds read low 0.979 | locus YBR009C, strain hhf1, active compounds read low 1.01 | locus YBR021W, strain FUR4, active compounds read low 1.02 | locus YBR023C, strain chs3, active compounds read low 0.987 | locus YBR171W, strain sec66, active compounds read low 0.985 | locus YBR229C, strain ROT2, active compounds read low 1.02 | locus YBR231C, strain swc5, active compounds read low 1 | locus YBR279W, strain paf1, active compounds read low 0.976 | locus YCL011C, strain gbp2, active compounds read low 0.982 | locus YCL016C, strain dcc1, active compounds read low 0.96 | locus YCL029C, strain bik1, active compounds read low 0.989 | locus YCL069W, strain vba3, active compounds read low 0.995 | locus YCR088W, strain abp1, active compounds read low 0.992 | locus YDL005C, strain med2, active compounds read low 0.973 | locus YDL035C, strain GPR1, active compounds read low 1.02 | locus YDL040C, strain nat1, active compounds read low 0.983 | locus YDL074C, strain BRE1, active compounds read low 1.04 | locus YDL101C, strain DUN1, active compounds read low 1.02 | locus YDL134C, strain PPH21, active compounds read low 1.02 | locus YDL185W, strain tfp1, active compounds read low 0.991 | locus YDL192W, strain arf1, active compounds read low 1.01 | locus YDR001C, strain nth1, active compounds read low 0.983 | locus YDR069C, strain doa4, active compounds read low 1 | locus YDR101C, strain arx1, active compounds read low 1 | locus YDR137W, strain rgp1, active compounds read low 1 | locus YDR159W, strain sac3, active compounds read low 0.982 | locus YDR162C, strain NBP2, active compounds read low 1.01 | locus YDR195W, strain ref2 0.997 | locus YDR297W, strain sur2, active compounds read low 1 | locus YDR318W, strain mcm21, active compounds read low 0.996 | locus YDR334W, strain swr1, active compounds read low 0.985 | locus YDR335W, strain msn5, active compounds read low 0.975 | locus YDR388W, active compounds read low 0.99 | locus YDR392W, strain spt3, active compounds read low 0.917 | locus YDR502C, strain sam2, active compounds read low 0.991 | locus YEL003W, strain gim4, active compounds read low 1.02 | locus YEL037C, strain rad23, active compounds read low 0.979 | locus YEL061C, strain CIN8 (second series), active compounds read low 0.987 | locus YEL061C, strain CIN8, active compounds read low 1.01 | locus YER015W, strain faa2, active compounds read low 0.996 | locus YER016W, strain bim1, active compounds read low 0.971 | locus YER110C, active compounds read low 0.988 | locus YER111C, strain swi4, active compounds read low 0.975 | locus YER155C, strain BEM2 (second series), active compounds read low 1.01 | locus YER155C, strain BEM2, active compounds read low 1.01 | locus YER167W, strain BCK2, active compounds read low 1.01 | locus YFR010W, strain ubp6, active compounds read low 1.01 | locus YGL078C, strain dbp3, active compounds read low 0.979 | locus YGL086W, strain mad1, active compounds read low 1.01 | locus YGL167C, strain pmr1, active compounds read low 0.996 | locus YGL173C, strain kem1, active compounds read low 1 | locus YGL227W, strain vid30, active compounds read low 0.988 | locus YGL240W, strain doc1, active compounds read low 1.02 | locus YGL248W, strain PDE1, active compounds read low 1.03 | locus YGL253W, strain hxk2, active compounds read low 0.959 | locus YGR135W, strain pre9, active compounds read low 0.98 | locus YGR252W, strain gcn5, active compounds read low 0.984 | locus YHR013C, strain ard1, active compounds read low 0.957 | locus YHR027C, strain rpn1, active compounds read low 0.99 | locus YHR030C, strain SLT2, active compounds read low 1.01 and 1.02 | locus YHR079C, strain IRE1 (second series), active compounds read low 0.99 | locus YHR079C, strain IRE1, active compounds read low 1.02 | locus YHR094C, strain hxt1, active compounds read low 0.98 | locus YHR129C, strain ARP1, active compounds read low 1.02 | locus YHR142W, strain chs7, active compounds read low 0.941 | locus YHR200W, strain rpn10, active compounds read low 0.998 | locus YIL066C, strain RNR3, active compounds read low 1.02 | locus YIL073C, strain SPO22, active compounds read low 0.999 | locus YIL125W, strain kgd1, active compounds read low 0.99 | locus YIR030C, strain dcg1, active compounds read low 0.998 | locus YJL092W, strain hpr5, active compounds read low 1 | locus YJL095W, strain BCK1 (second series), active compounds read low 0.978 | locus YJL095W, strain BCK1, active compounds read low 1.04 and 1.03 | locus YJL115W, strain asf1, active compounds read low 0.974 | locus YJL129C, strain trk1, active compounds read low 0.953 | locus YJL134W, strain LCB3, active compounds read low 1.01 | locus YJL154C, strain vps35, active compounds read low 0.976 | locus YJL164C, strain tpk1, active compounds read low 0.972 | locus YJL166W, strain qcr8, active compounds read low 1.02 | locus YJL168C, strain set2, active compounds read low 0.993 | locus YJL187C, strain SWE1 (second series), active compounds read low 1.02 | locus YJR043C, strain POL32, active compounds read low 1.02 | locus YJR066W, strain TOR1, active compounds read low 0.954 | locus YJR075W, strain HOC1, active compounds read low 1.03
